# Source: PubChem BioAssay (Sanford-Burnham Center for Chemical Genomics)
# CYP2C19 inh = human CYP2C19 inhibition; actives 21% (n = 96,000); AID 778; CYP2C19 Supersomes, luciferin-H EGE luminescence, 30 min; inhibition, % at 5 µM;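 active = CYP2C19 inhibition above a set limit at 5 µM in the primary screen, cut at about 50% in these data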;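 note: plate controls were negative control wells for no effect and 2.5 mM tranylcypromine positive control for full effect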
# CYP2C9 inhib = blocks human cytochrome P450 2C9. CYP2C9 Supersomes, luciferin-H conversion, luminescence. inhibition, % at 5 µM. actives 20% (n = 96,000);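 active = blocking of liver enzyme CYP2C9 beyond about 50% at 5 µM, limit read from the data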
# CYP2C19 activ = cytochrome P450 2C19 (human) activation; P33261; recombinant CYP2C19, luciferin-H EGE luminescence; active compounds read high; 0 = fully inhibited enzyme, 1 = untreated enzyme; activation factor at 5 µM; 96,000 tested, under 10 active; AID 1025;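 active = activation factor of at least 2 at 5 µM in the primary screen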;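 note: 0 = wells with 2.5 mM tranylcypromine and 1 = vehicle-only wells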
# CYP2C9 activ = CYP2C9 (human) activation; P11712; recombinant CYP2C9, luciferin-H conversion, luminescence; active compounds read high; factor 1 = untreated enzyme, 0 = blocked; activation factor at 5 µM; actives 1.4% (n = 96,000); AID 1024;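 active = activation factor of 2 or more for CYP2C9 at a 5 µM dose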;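 note: 0 = sulfaphenazole-blocked wells and 1 = vehicle-only wells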
# PLAP activator = human PLAP activation. purified PLAP enzyme, luminescent substrate read-out; active compounds read high. activation fold at 20 µM. actives 1.2% (n = 96,000). P05187; in the data active = activation fold above about 2
# Target sequence (P05187 whole entry, looked up): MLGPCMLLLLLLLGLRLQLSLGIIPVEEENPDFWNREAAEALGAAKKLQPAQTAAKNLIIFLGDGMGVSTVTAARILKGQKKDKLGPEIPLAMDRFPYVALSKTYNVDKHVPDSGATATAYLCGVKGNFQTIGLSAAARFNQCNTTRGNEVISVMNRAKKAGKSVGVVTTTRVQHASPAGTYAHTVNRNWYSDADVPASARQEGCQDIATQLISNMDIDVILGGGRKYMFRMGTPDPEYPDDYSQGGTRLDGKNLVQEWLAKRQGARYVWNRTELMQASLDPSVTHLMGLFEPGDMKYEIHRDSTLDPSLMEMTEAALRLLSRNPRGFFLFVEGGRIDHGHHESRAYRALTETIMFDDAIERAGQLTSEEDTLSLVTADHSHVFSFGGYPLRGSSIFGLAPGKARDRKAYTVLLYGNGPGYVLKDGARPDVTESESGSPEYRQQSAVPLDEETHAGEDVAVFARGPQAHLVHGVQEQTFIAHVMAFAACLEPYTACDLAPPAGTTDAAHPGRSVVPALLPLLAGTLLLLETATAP
# An asterisk follows results filed as active. Compounds with a hit are over-represented: about 31% of the library has one in this group of screens.
SMILES,CYP2C19 inh,CYP2C9 inhib,CYP2C19 activ,CYP2C9 activ,PLAP activator
CCOC(=O)CCC(NC(=O)c1ccc(NCN2C(=O)CCC2=O)cc1)C(=O)OCC (centres undefined),5,-2,1,1,1.1
Cc1cccc(/C(N)=N/OC(=O)Cc2cccs2)c1,20,14,0.8,0.9,1
Cc1nc(NC(=O)c2cc3c(s2)CCCCC3)sc1C(=O)N(C)C,34,56*,0.7,0.4,1
O=C(COC(=O)C1(c2ccc(F)cc2)CCCC1)N1CCN(C(=O)c2ccco2)CC1,73*,82*,0.3,0.2,1.6
O=C(c1cc2c(s1)CCCCC2)N1CCN(c2ncccn2)CC1,69*,92*,0.3,0.1,1.1
CCCn1cc(SCC(=O)NCC2CCCO2)c2ccccc21 (centres undefined),39,-52,0.6,1.5,1
CC1CCN(S(=O)(=O)c2ccc(NC(=O)Cn3nnc(-c4ccccc4)n3)cc2)CC1,43,76*,0.6,0.2,1
COc1ccc(NC(=O)CSc2nnc(Cc3cccn3C)n2-c2ccc(F)cc2)cc1OC,-10,8,1.1,0.9,1.6
O=C(c1ccccc1F)N(Cc1ccc2c(c1)OCO2)Cc1cc2cc3c(cc2n2nnnc12)OCO3,78*,50*,0.2,0.5,1
COc1cccc(NC(=O)CNC(=O)c2ccc(F)cc2)c1,53*,42,0.5,0.6,0.9
O=C(NCc1ccccc1Cl)C1CCN(C(=O)c2sccc2-n2cccc2)CC1,61*,25,0.4,0.8,1.3
COc1cccc(CNC(=O)C2CCCN(c3nc4ccccc4o3)C2)c1 (centres undefined),28,27,0.7,0.7,1.1
O=C(Nc1ccccc1C(=O)OC1CCOC1=O)c1ccco1 (centres undefined),0,12,1,0.9,0.9
O=C(Cc1ccc(F)cc1)Nc1ccc(F)c([N+](=O)[O-])c1,56*,28,0.4,0.7,0.9
Cc1ccc(S(=O)(=O)c2c(N)n(CCCO)c3nc4ccccc4nc23)cc1,92*,92*,0.1,0.1,1.6
COc1ccc(/C=N/NC(=O)CCn2c3ccccc3c3ccccc32)cc1O,94*,97*,0.1,0,1.5
CCn1c(CSc2nc(C)cc(C)n2)nnc1SCC(=O)Nc1nc(-c2ccccc2)cs1,4,-32,1,1.3,1.1
COc1cccc(N2C(=O)C(c3ccccc3)=C(c3nc4ccccc4s3)C2NC(C)=O)c1 (centres undefined),56*,51*,0.4,0.5,1.2
CCN(CC(=O)Nc1cccc(Br)c1)Cc1nc2ccccc2c(=O)[nH]1,72*,65*,0.3,0.3,0.9
CN(Cc1ccccc1)C(=O)CCC(=O)N(C)Cc1ccccc1,-4,-13,1,1.1,0.9
Cc1cccc(NC(=O)CCN2C(=O)C3C4C=CC(C4)C3C2=O)c1 (centres undefined),85*,26,0.1,0.7,1.1
O=C(/C(=C/c1ccc(Cl)cc1)c1nc2ccccc2[nH]1)c1cccs1,76*,99*,0.2,0,1.3
CS(=O)(=O)Nc1ccccc1C(=O)NCc1ccco1,25,49,0.8,0.5,1.3
CCCS(=O)(=O)c1nnnn1-c1cccc(OC)c1,37,-12,0.6,1.1,1.3
Cc1nnc2sc(-c3cccc4ccccc34)nn12,6,-1,0.9,1,0.9
SMILES,CYP2C19 inh,CYP2C9 inhib,CYP2C19 activ,CYP2C9 activ,PLAP activator
Cc1cc(Oc2ccc(-c3ccccc3)cc2)n2ncnc2n1,29,28,0.7,0.7,1.4
CC(=O)Nc1ccc(S(=O)(=O)c2ccc(N)cc2)cc1N,-5,-34,1,1.3,1.1
CCOC(=O)C1=C(C)NC(=O)C1(NC(=O)c1cccnc1)C(F)(F)F (centres undefined),-2,-16,1,1.2,1
COc1ccc(C2Nc3ccccc3C(=O)N2Cc2ccco2)cc1COc1ccccc1F (centres undefined),90*,99*,0.1,0,1.5
CC1(C)C2CCC1(CS(=O)(=O)N1CCCc3ccccc31)C(=O)C2 (centres undefined),42,-222,0.6,3.2*,1
O=C(CSc1nnc(COc2ccc3c(c2)CCCC3)o1)Nc1ccc(F)cc1,19,-26,0.8,1.3,1.3
COc1ccccc1N(C(=O)c1snc(C(N)=O)c1N)C(C(=O)NCCC(C)C)c1ccco1 (centres undefined),12,18,0.9,0.8,0.9
Cc1c(NC(=O)c2ccc(CN3CCc4ccccc4C3)cc2)c(=O)n(-c2ccccc2)n1C,-7,10,1.1,0.9,1.4
CCN(CC)c1ccc2cc(C(=O)Nc3cccnc3N3CCOCC3)c(=O)oc2c1,-10,-13,1.1,1.1,1
CC1CCCCN1C(=O)CSc1nnc(-c2ccc(Cl)s2)o1 (centres undefined),95*,56*,0.1,0.4,1.2
O=C1CC(N2CCC(Cc3ccccc3)CC2)C(=O)N1CCc1ccccc1 (centres undefined),26,16,0.7,0.8,1.6
O=C(Nc1ccc(Cl)cc1)N(Cc1cccnc1)Cc1ccco1,100*,90*,0,0.1,0.9
Cc1ccc(-c2nc3cnccn3c2Nc2ccc3c(c2)OCCO3)o1,87*,72*,0.1,0.3,0.8
c1ccc(Oc2cccc(NC3=NCCC3)c2)cc1,16,0,0.8,1,1.2
O=C(NCc1ccc2c(c1)OCO2)c1cc2ncc(Br)cn2n1,11,21,0.9,0.8,1
Cc1noc(C)c1COC(=O)[C@H](C)NS(=O)(=O)c1ccc(Cl)c(Cl)c1,98*,62*,0,0.4,1.6
CCOc1ccccc1CNC(=O)CCN1C(=O)COc2ccccc21,75*,-86,0.3,1.9,1.2
Cc1ccc2nc(Cc3ccc(N)cc3)oc2c1,69*,32,0.3,0.7,0.9
O=C(CCN1C(=O)COc2ccccc21)NCCN1CCN(c2ccccc2F)CC1,0,-11,1,1.1,1.4
CNC(=O)C(Sc1ccccc1)c1ccccc1 (centres undefined),91*,44,0.1,0.6,0.9
COc1cc(OC)cc(C(=O)N2CCCc3ccccc32)c1,76*,24,0.2,0.8,0.9
CC(C)Cc1nnc(NS(=O)(=O)c2ccc(Cl)cc2)s1,9,70*,0.9,0.3,1.1
O=C(O)CSC1CC(=O)N(c2cccc(Cl)c2)C1=O (centres undefined),-10,-15,1.1,1.1,0.9
O=C(NCc1ccccc1Cl)C1CCCN(S(=O)(=O)c2cccc3nsnc23)C1 (centres undefined),77*,50*,0.2,0.5,1
O=C(CCCCCn1c(SCC(=O)c2ccccc2)nc2ccccc2c1=O)NCc1ccco1,82*,98*,0.2,0,1
CCCN(C(=O)c1ccccc1N)c1c(C)n(C)n(-c2ccccc2)c1=O,4,16,1,0.8,1.1
C/C(=N\OC(=O)c1ccccc1F)c1nccs1,10,3,0.9,1,0.9
CN1CCN(C(=O)C2CCC(CNS(=O)(=O)c3cccc4cccnc34)CC2)CC1 (centres undefined),-11,-27,1.1,1.3,1.2
